Test results: PubChem BioAssay AID463173 (ICCB-Longwood Screening Facility, Harvard Medical School, 2010)
Among all 52,000 compounds or so, about 4,300 (8.3%) were called active. Cut-off read from the data, not from the text of the source: active = survival mostly below about 52% (no sharp cut-off); inactive = mostly above about 56%. For the sample, actives were picked, then their nearest neighbours and some compounds at random.

What follows are molecules tested on DeltatarO mutant (assay: S. aureus survival, RN4220 and DeltatarO strains – OD600, teichoic acid synthesis inhibitors, primary screen (AID 463173)). Settings: S. aureus RN4220 wild type/DeltatarO growth, OD600, 18 h, hits give low values, screened at 18.75 µg/mL (by protocol).
With `Cc1sc2ncn(CC(=O)N3CCN(c4cccc(Cl)c4)CC3)c(=O)c2c1S(=O)(=O)N1CCC(C)CC1` the survival was 149% (inactive).
In the case of `CCN1CCN(CCCNC(=O)c2cc3c(s2)-c2ccccc2OC3)CC1`, the survival is reported as 88% (inactive).
For `Cn1nnnc1SCCCNCc1ccccc1OCc1ccc(F)cc1`, the survival was 57% (active).
For `COc1ccc(-c2nnc(SCC(=O)Nc3c(C)cccc3C)nc2-c2ccc(OC)cc2)cc1`, the survival was 92% (inactive).
`CCCCOc1ccc(-c2cc3c(=O)n(CC(=O)Nc4ccc(Cl)cc4Cl)ccn3n2)cc1` was tested, and the survival was 133% (inactive).
For `CCN(CC)CCNc1ncnc2c1cnn2-c1cc(Cl)ccc1C`, the survival was 77% (inactive).
For `COc1ccc(OC)c(C(=O)CC2(O)C(=O)N(Cc3ccccc3C)c3ccccc32)c1` (stereo not given), the survival was 165% (inactive).
With `CCS(=O)(=O)Nc1ccc(-c2cn3ccsc3n2)cc1` the survival was 17% (active).
In the case of `O=C(Cn1c(=O)n(-c2ccccc2)c(=O)c2ccc(C(=O)NCc3ccc4c(c3)OCO4)cc21)Nc1ccc(Br)cc1F`, the survival is reported as 117% (inactive).
In the case of `CN(C(=O)CSc1nc2ccc(NC(=O)c3cccc(F)c3)cc2s1)c1ccccc1`, the survival is reported as 69% (inactive).
For `COc1ccc(NS(=O)(=O)c2ccc3c(c2)CCN3C(=O)C2CC2)cc1OC`, the survival was 86% (inactive).
`CC(=O)c1cccc(Nc2ccc3cc(S(=O)(=O)N4CCCC4)ccc3n2)c1` was tested, and the survival was 101% (inactive).
With `O=C(NCCc1ccc(Cl)cc1)c1ccc(CSCc2ccc(Cl)cc2)o1` the survival was 83% (inactive).
`COc1ccc(Br)cc1CNC(=O)CN1CCSc2ccccc21` was tested, and the survival was 88% (inactive).
`CCC(C#CCN1CCCCC1)(CC)OC(C)=O` was tested, and the survival was 98% (inactive).
In the case of `CCN(c1ccccc1)S(=O)(=O)c1ccc(NC(=O)c2nc(S(C)(=O)=O)ncc2Cl)cc1`, the survival is reported as -1% (active).
`CCOC(=O)c1ccccc1NC(=O)c1cnc(N2CCOCC2)c2ccccc12` was tested, and the survival was 90% (inactive).
In the case of `COc1ccc2c(Sc3ccc(Cl)cc3)c(C(=O)N3CCCCC3)[nH]c2c1`, the survival is reported as 40% (active).
For `COc1cccc(C(=O)NC(=NCCc2c[nH]c3ccc(OC)cc23)Nc2nc(C)cc(C)n2)c1`, the survival was 55% (inactive).
For `COc1ccc(-c2nsc(NC(=O)c3ccccc3Br)n2)cc1`, the survival was 34% (active).
In the case of `O=C(Cn1nc(-c2ccccc2)c2c(c1=O)CCCC2)Nc1ccc(F)c(Cl)c1`, the survival is reported as 23% (active).
`COc1cc2nc(NCCc3cccc(C)c3)n3nc(-c4ccccc4)nc3c2cc1OC` was tested, and the survival was 59% (inactive).
With `Cc1ccccc1OCc1ccc(-c2nc(C#N)c(N3CCC(C(N)=O)CC3)o2)o1` the survival was 38% (active).
With `COc1ccc(-c2csc(N)n2)cc1C` the survival was 97% (inactive).
`CC(C)c1nnc(NC(=O)c2nc(S(=O)(=O)Cc3ccccc3)ncc2Cl)s1` was tested, and the survival was 46% (inactive).
`CC1CCN(S(=O)(=O)c2cn(CC(=O)Nc3ccc(F)c(Cl)c3)c(=O)c3ccccc23)CC1` was tested, and the survival was 73% (inactive).
`CCOc1ccc(N2CC(c3nc4ccccc4n3CCOc3ccc(OC)cc3)CC2=O)cc1` (stereo not given) was tested, and the survival was 47% (active).
For `CCc1ccc(-n2nc(CO)c(C(=O)NCCCc3ccccc3)n2)cc1`, the survival was 95% (inactive).
`O=C(COc1ccccc1)Nc1ccccc1C(=O)OCc1cc(=O)n2nc(C3CC3)sc2n1` was tested, and the survival was 89% (inactive).
In the case of `COc1ccc(N2CCN(CCCNC(=O)c3sc4ncccc4c3-n3cccc3)CC2)cc1`, the survival is reported as 101% (inactive).
For `Cc1ccc(CNC(=O)CCS(=O)(=O)c2ccc3c(c2)CC(C)N3C(=O)C2CC2)cc1` (stereo not given), the survival was 91% (inactive).
For `CCc1nn(Cc2c(C)cc(C)cc2C)c(=O)c2cc3cc(C)ccc3n12`, the survival was 88% (inactive).
For `Cc1ccc(C(=O)Nc2ccc(Br)cc2)cc1S(=O)(=O)NCc1ccccc1`, the survival was 83% (inactive).
With `COc1ccc(NC(=O)CSc2nc(-c3cccs3)cc(C(F)(F)F)n2)cc1Cl` the survival was 37% (active).
For `COc1ccc(C)cc1-n1c(-c2ccc(C)cc2)cc2c1CC(C)(C)CC2=O`, the survival was 114% (inactive).
For `CCN1CCN(CCCNC(=O)c2cc3c(s2)-c2c(C)cccc2OC3)CC1`, the survival was 102% (inactive).
For `CCOc1ccccc1C(=O)Nc1cccc(-c2nc3ccccc3s2)c1`, the survival was 41% (active).
With `Cc1nc2c(-c3ccccc3)c(C)nn2c(C)c1CCC(=O)NCc1ccc(F)cc1` the survival was 94% (inactive).
`Cc1ccc(CN2C(=O)SC(Nc3ccccc3)C2=O)cc1` (stereo not given) was tested, and the survival was 40% (active).
In the case of `Cc1ccc(S(=O)(=O)CCSc2nc(C)cc(C)c2C#N)cc1`, the survival is reported as 53% (inactive).
`Cc1cc2oc(C(=O)Nc3sc4c(c3C(=O)NCC3CCCO3)CCC4)cc(=O)c2cc1C` (stereo not given) was tested, and the survival was 36% (active).
`CCC1SC(C)C/C(=N\O)C1C` (stereo not given) was tested, and the survival was 105% (inactive).
For `O=C1CN(C(=O)Cc2ccc(F)cc2)C(c2ccccc2)c2cc(Br)ccc2N1` (stereo not given), the survival was 58% (inactive).
In the case of `Cc1ccc(NC(=O)c2c(C)oc3ccc(O)c(CN(C)Cc4ccccc4)c23)c(C)c1`, the survival is reported as 73% (inactive).
In the case of `Cc1ccc2oc(C(=O)Nc3sc4c(c3C(=O)NCC3CCCO3)CCC4)cc(=O)c2c1` (stereo not given), the survival is reported as 79% (inactive).
For `Cc1cccc(CCNC(=O)c2nc(-c3ccc(Cl)cc3)n3c2CCCCC3)c1`, the survival was 89% (inactive).
For `CCn1c(C(=O)Nc2cc(Cl)ccc2C)cc2sc(Cl)cc21`, the survival was 77% (inactive).
For `CC(CCc1ccccc1)NC(=O)Cn1c(=O)nc(-c2ccccc2)c2cc(Cl)ccc21` (stereo not given), the survival was 80% (inactive).
`Cc1c(C(=O)N(Cc2ccccc2F)C2CCS(=O)(=O)C2)oc2ccccc12` (stereo not given) was tested, and the survival was 84% (inactive).
`COc1ccc2c(c1)c(CC(=O)Nc1cc(C)c(OC)c(C)c1)c(C)n2C(=O)c1ccc(Cl)cc1` was tested, and the survival was 71% (inactive).
`COCC(=O)NCc1nc2cccnc2n1Cc1ccc(F)cc1` was tested, and the survival was 60% (inactive).
For `COc1ccc(Nc2nnc(-n3nc(C)cc3C)c3ccccc23)cc1`, the survival was 85% (inactive).
For `O=C(Nc1cnn(C23CC4CC(CC(C4)C2)C3)c1)c1cc(-c2ccccc2)on1`, the survival was 101% (inactive).
For `CCS(=O)(=O)N1CCC(C(=O)NCCC(C)C)CC1`, the survival was 87% (inactive).
In the case of `O=C(NCC(c1cccnc1)N1CCc2ccccc21)C(=O)Nc1ccccc1F` (stereo not given), the survival is reported as 101% (inactive).
For `CCCN1C(=O)C(O)(CC(=O)c2ccc(OC)c(OC)c2)c2ccccc21` (stereo not given), the survival was 146% (inactive).
`COC(=O)c1ccc(NS(=O)(=O)c2c(C)nc3sccn3c2=O)cc1` was tested, and the survival was 72% (active).
With `O=C(Cn1nc(Cc2ccncc2)c2ccccc2c1=O)Nc1cccc(C(F)(F)F)c1` the survival was 71% (inactive).
In the case of `COc1ccc(OC)c(NC(=O)c2c(NCc3sccc3C)sc3c2CCCCC3)c1`, the survival is reported as 78% (inactive).
`OC(c1ccccc1)c1nc2ccccc2n1Cc1c(F)cccc1Cl` (stereo not given) was tested, and the survival was 74% (inactive).
`COc1ccc(OC)c(NC(=O)CSC2=Nc3ccccc3C3=NC(CCC(=O)NCc4ccccc4)C(=O)N23)c1` (stereo not given) was tested, and the survival was 0% (active).
`Cc1ccc(-c2nnn(CCC(=O)NC(C)(C)C)n2)cc1` was tested, and the survival was 91% (inactive).
In the case of `CCOCCCN1C(=O)CN(C2CCCCCC2)C(=O)C1c1ccc(OCC)c(OC)c1` (stereo not given), the survival is reported as 122% (inactive).
In the case of `CCNC(=O)c1c(C)oc2ncn(C)c(=O)c12`, the survival is reported as 91% (inactive).
`O=C(NCc1ccccc1Cl)C1CCN(C(=O)N2CCOc3ccccc32)CC1` was tested, and the survival was 83% (inactive).
In the case of `Cc1cccc(NC(=O)C2CCCN(S(=O)(=O)c3ccc4c(c3)CCCC(=O)N4)C2)c1` (stereo not given), the survival is reported as 95% (inactive).
In the case of `O=C(NCCn1cc(SCc2ccc(F)cc2)c2ccccc21)c1c(F)cccc1F`, the survival is reported as 53% (active).
`COc1ccc(NC(=O)CSc2nc(-c3cccs3)cc(C(F)(F)F)n2)c(OC)c1` was tested, and the survival was 57% (inactive).
For `COc1cccc(NC(=O)CSc2nc3ccc(NC(=O)c4ccco4)cc3s2)c1`, the survival was 77% (inactive).
For `Cc1ccc(CCNC(=O)C2CC(=O)N(CCc3ccc(C)cc3)C2)cc1` (stereo not given), the survival was 101% (inactive).
`CCn1c(SCC(=O)NC2CCCC2)nnc1-c1ccccc1` was tested, and the survival was 75% (inactive).
For `COc1ccc(Br)cc1CNC(=O)C1CCCCN1S(=O)(=O)c1ccc(F)cc1` (stereo not given), the survival was 81% (inactive).
With `Cc1cc(C)cc(OCc2ccc(C(=O)Nc3ccccc3F)o2)c1` the survival was 45% (inactive).
For `O=C(Nc1ccc(-c2nc3cc(NC(=O)c4ccc(F)cc4)ccc3o2)cc1)c1ccc(F)cc1`, the survival was 75% (inactive).
With `CC(=O)Nc1ccc(NC(=O)c2oc3c(c2C)-c2nn(Cc4ccccc4Cl)cc2CC3)cc1` the survival was 61% (inactive).
`Cc1cc(C)c2oc(-c3ccc(C)c(NC(=O)/C=C/c4ccco4)c3)nc2c1` was tested, and the survival was 45% (active).
`Cc1cccc(CNC(=O)c2cnc3c(-c4cccc(C)c4)c(C)nn3c2C)c1` was tested, and the survival was 17% (active).
In the case of `COc1cc(NC(=O)CSc2nc(-c3cccs3)cc(C(F)(F)F)n2)cc(OC)c1OC`, the survival is reported as 49% (inactive).
For `O=C(c1ccc(F)cc1)N1CCC(c2nc3ccccc3s2)CC1`, the survival was 76% (inactive).
`COc1ccc(S(=O)(=O)c2c(O)c(C)cc(NC(=O)c3ccccc3)c2C(C)C)cc1` was tested, and the survival was 80% (inactive).
With `Cn1c(CNc2ccc(Cl)cc2)nnc1SCc1ccc(Cl)cc1` the survival was 68% (inactive).
In the case of `Cc1nn(C(=O)c2ccccc2)c(C)c1S(=O)(=O)N1CCCCCC1`, the survival is reported as 89% (inactive).
For `CCOc1ccc(OCC)c(-n2cnnn2)c1`, the survival was 71% (inactive).
With `CCOc1ccccc1C(=O)Nc1ccc(S(=O)(=O)Nc2onc(C)c2C)cc1` the survival was 77% (inactive).
With `Cc1ccc(Cn2nnc3c(=O)[nH]c(C4CCCN(C(=O)c5ccco5)C4)nc32)cc1` (stereo not given) the survival was 91% (inactive).
`COc1ccc(N2CCN(C(=O)Cn3c(-c4cccs4)cc4ccccc43)CC2)cc1` was tested, and the survival was 80% (inactive).
For `Cc1nc(-c2cccc(NC(=O)Nc3ccccc3C(F)(F)F)c2)no1`, the survival was 130% (inactive).
With `CCN1CCN(C(c2cccc(F)c2)c2c(O)cc(C)n(CCOC)c2=O)CC1` (stereo not given) the survival was 73% (inactive).
For `CCN(CC)c1ccc(-n2nc3cc(C)c(NC(=O)c4ccccc4F)cc3n2)cc1`, the survival was 56% (active).
For `CCOc1ccc(CNC(=O)C2CCCN(c3nn4cc(-c5ccc(F)cc5)nc4s3)C2)cc1` (stereo not given), the survival was 67% (inactive).
In the case of `Cn1c(=O)n(C)c2cc(NS(=O)(=O)c3ccc(Cl)cc3)c(NCc3ccccc3)cc21`, the survival is reported as 117% (inactive).
`CCOc1ccccc1C(=O)N(Cc1ccco1)Cc1ccco1` was tested, and the survival was 73% (inactive).
For `COc1ccccc1N1CCN(c2ncnc3c2cnn3-c2cc(Cl)ccc2C)CC1`, the survival was 124% (inactive).
For `Cc1cc(C)cc(NC(=O)c2cc(C)nc3c2c(C)nn3-c2ccccc2)c1`, the survival was -5% (active).
`CCN1CCN(c2c(S(=O)(=O)c3ccc(C)c(C)c3)cnc3cc(OC)c(OC)cc23)CC1` was tested, and the survival was 75% (inactive).
